Compounds without any hit were thinned out: in the full panel of roughly 79,000, 15% have a hit. Calls of active or inactive are those of the source. Rule as the data show it: active = growth inhibition above about 70%; inactive = the rest.
Tests used:
[1] = NCI Yeast Anticancer Drug Screen. Data for the rad52 strain (AID 147);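 also: 0% = growth of vehicle-treated control cultures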; conditions: S. cerevisiae rad52 mutant growth inhibition, hits give high values
In short: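 Measured: yeast growth inhibition. System: strain with a defined DNA damage repair alteration. Reference: vehicle-treated control cultures.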

[2] = NCI Yeast Anticancer Drug Screen. Data for the wt1 strain (AID 149);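 also: 0% = growth of vehicle-treated wt1 cultures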; conditions: S. cerevisiae wt1 strain (SPY 50644) growth inhibition, hits give high values
In short: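 Yeast wt1 strain exposed to compounds; growth inhibition measured relative to vehicle-treated controls.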

[3] = NCI Yeast Anticancer Drug Screen. Data for the mgt1 strain (AID 153); conditions: S. cerevisiae mgt1 mutant growth inhibition, hits give high values
In short: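 After exposure of the mgt1 yeast mutant to compound, growth was measured and reported as inhibition compared with vehicle controls.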

[4] = NCI Yeast Anticancer Drug Screen. Data for the rad50 strain (AID 155);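 also: 0% = growth of vehicle-only cultures of the same strain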; conditions: S. cerevisiae rad50 strain growth inhibition, hits give high values
In short: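 Yeast carrying a defined DNA repair defect were exposed to test compounds, and growth was compared with vehicle-treated controls to give percent inhibition.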

[5] = NCI Yeast Anticancer Drug Screen. Data for the mec2-1 strain (AID 157); conditions: S. cerevisiae mec2-1 strain, hits give high values
In short: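 Test agents were screened against the mec2-1 yeast strain, with defined DNA repair or cell cycle alteration. Growth was scored as inhibition against vehicle-only controls.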

[6] = NCI Yeast Anticancer Drug Screen. Data for the rad14 strain (AID 159);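 also: 0% = growth of vehicle-treated control cultures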; conditions: S. cerevisiae rad14 strain growth inhibition, hits give high values
In short: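 Yeast cells carrying a defined DNA-repair defect were exposed to compounds, and growth inhibition was calculated relative to vehicle-treated control cultures.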

[7] = NCI Yeast Anticancer Drug Screen. Data for the sgs1 mgt1 strain (AID 161);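 also: 0% = growth of cultures given vehicle only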; conditions: S. cerevisiae sgs1 mgt1 strain, hits give high values
In short: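 Inhibition of yeast growth, normalised to vehicle-treated controls, is reported for a strain bearing genetic alterations in DNA damage repair.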

[8] = NCI Yeast Anticancer Drug Screen. Data for the CLN2oe strain (AID 163);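 also: 0% = growth of vehicle-only control cultures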; conditions: S. cerevisiae CLN2oe strain, hits give high values
In short: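 Here, growth inhibition in a cell-cycle-altered yeast strain after compound exposure was quantified against vehicle control growth.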

[9] = NCI Yeast Anticancer Drug Screen. Data for the cln2 rad14 strain (AID 165);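 also: 0% = growth equal to vehicle treated cultures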; conditions: S. cerevisiae cln2 rad14 strain, hits give high values
In short: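 Growth of compound-exposed yeast (cln2 rad14 genotype) measured and expressed as inhibition relative to vehicle.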

[10] = NCI Yeast Anticancer Drug Screen. Data for the bub3 strain (AID 167); conditions: S. cerevisiae bub3 mutant strain, hits give high values
In short: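 Compounds were applied to a genetically altered yeast strain carrying a cell-cycle control defect. Growth inhibition was scored against vehicle-treated controls.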

[11] = NCI Yeast Anticancer Drug Screen. Data for the wt2 strain (AID 169);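 also: 0% = growth of vehicle-treated yeast cultures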; conditions: S. cerevisiae wt2 strain growth inhibition, hits give high values
In short: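 Genetically defined yeast strains from a DNA-repair/cell-cycle panel were used. Compound-exposed yeast growth was measured, and the inhibition was calculated relative to vehicle treatment.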

[12] = NCI Yeast Anticancer Drug Screen. Data for the sgs1 strain (AID 173);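 also: 0% = growth of vehicle-only control cultures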; conditions: S. cerevisiae sgs1 mutant, hits give high values
In short: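 Relative growth inhibition, referenced to vehicle, was determined in a yeast strain with a defined alteration affecting DNA damage repair or cell cycle control after compound exposure.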

[13] = NCI Yeast Anticancer Drug Screen. Data for the mlh1 rad18 strain (AID 175); conditions: S. cerevisiae mlh1 rad18 strain growth inhibition, hits give high values
In short: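 In this whole-cell yeast screen, a strain with altered DNA damage repair is challenged with compound, and its growth is measured against matched vehicle-treated controls.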

[14] = NCI Yeast Anticancer Drug Screen. Data for the rad18 strain (AID 177); conditions: S. cerevisiae rad18 mutant growth inhibition, hits give high values
In short: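 Screen uses a yeast strain with a defined lesion in DNA damage repair; compound effect is read as loss of growth compared to untreated vehicle cultures.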

[15] = NCI Yeast Anticancer Drug Screen. Data for the mlh1 strain (AID 171);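 also: 0% = growth of vehicle-treated control cultures of the same strain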; conditions: S. cerevisiae mlh1 strain growth inhibition, hits give high values
In short: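 Here the genetically defined yeast mutant is grown with each compound, and the extent to which its growth falls below that of vehicle-exposed cells is reported.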

[16] = at 5.0 µM (retest, dose inferred, filed as 0.5)
[17] = at 50.0 µM (retest, dose inferred, filed as 5.0)

Measured: growth inhibition

CC1CCN(CCC(=O)c2ccc([N+](=O)[O-])cc2)CC1
active: [10]; at 50.0 µM 89.6%
inactive: [1]; at 1.2 µM 9% | [1]; at 3.7 µM 1% | [1]; at 11.0 µM 8% | [1]; at 33.0 µM 34% | [1]; at 100.0 µM 40% | [2]; at 1.2 µM -1% | [2]; at 3.7 µM -1% | [2]; at 11.0 µM 1% | [2]; at 33.0 µM 0% | [2]; at 100.0 µM 7% | [3]; at 1.2 µM -4% | [3]; at 3.7 µM 3% | [3]; at 11.0 µM 6% | [3]; at 33.0 µM 21% | [3]; at 100.0 µM 38% | [4]; at 1.2 µM 9% | [4]; at 3.7 µM 13% | [4]; [16] 6% | [4]; at 11.0 µM 15% | [4]; at 33.0 µM 37% | [4]; [17] 31% | [4]; at 50.0 µM 63.5% | [4]; at 100.0 µM 48% | [5]; at 1.2 µM -1% | [5]; at 3.7 µM 2% | [5]; [16] 4% | [5]; at 11.0 µM 1% | [5]; at 33.0 µM 0% | [5]; [17] 69% | [5]; at 50.0 µM 14.5% | [5]; at 100.0 µM 14% | [6]; at 1.2 µM 14% | [6]; at 3.7 µM 25% | [6]; at 11.0 µM 34% | [6]; at 33.0 µM 36% | [6]; at 100.0 µM 45% | [7]; [16] 7% | [7]; [17] 68% | [7]; at 50.0 µM 68.5% | [8]; at 1.2 µM 2% | [8]; at 3.7 µM 5% | [8]; at 11.0 µM 15% | [8]; at 33.0 µM 30% | [8]; at 100.0 µM 40% | [9]; [16] 8% | [9]; [17] 34% | [9]; at 50.0 µM 31.2% | [10]; at 1.2 µM -2% | [10]; at 3.7 µM 2% | [10]; [16] 7% | [10]; at 11.0 µM 6% | [10]; at 33.0 µM 18% | [10]; [17] 65% | [10]; at 100.0 µM 31% | [11]; at 1.2 µM -6% | [11]; at 3.7 µM -2% | [11]; at 11.0 µM 3% | [11]; at 33.0 µM 1% | [11]; at 100.0 µM 16% | [12]; at 1.2 µM 2% | [12]; at 3.7 µM 16% | [12]; at 11.0 µM 25% | [12]; at 33.0 µM 46% | [12]; at 100.0 µM 54% | [13]; [16] 7% | [13]; [17] 62% | [13]; at 50.0 µM 40.4% | [14]; at 1.2 µM 6% | [14]; at 3.7 µM 16% | [14]; at 11.0 µM 23% | [14]; at 33.0 µM 20% | [14]; at 100.0 µM 31%

CCCCCCC=C(C(=O)OCC)C(=O)OCC
active: [13]; [17] 85% | [13]; at 50.0 µM 76.3%
inactive: [1]; at 1.2 µM -2% | [1]; at 3.7 µM 0% | [1]; at 11.0 µM -1% | [1]; at 33.0 µM 2% | [1]; at 100.0 µM 23% | [2]; at 1.2 µM -2% | [2]; at 3.7 µM -3% | [2]; at 11.0 µM -6% | [2]; at 33.0 µM -7% | [2]; at 100.0 µM 4% | [3]; at 1.2 µM -1% | [3]; at 3.7 µM -3% | [3]; at 11.0 µM 0% | [3]; at 33.0 µM -5% | [3]; at 100.0 µM 13% | [4]; at 1.2 µM -2% | [4]; at 3.7 µM -3% | [4]; [16] -18% | [4]; at 11.0 µM -3% | [4]; at 33.0 µM -5% | [4]; [17] 11% | [4]; at 50.0 µM -8.3% | [4]; at 100.0 µM 22% | [5]; at 1.2 µM -1% | [5]; at 3.7 µM 1% | [5]; [16] -8% | [5]; at 11.0 µM -2% | [5]; at 33.0 µM 5% | [5]; [17] 46% | [5]; at 50.0 µM 38% | [5]; at 100.0 µM 22% | [6]; at 1.2 µM -3% | [6]; at 3.7 µM -4% | [6]; at 11.0 µM -2% | [6]; at 33.0 µM 2% | [6]; at 100.0 µM 13% | [7]; [16] -11% | [7]; [17] 68% | [7]; at 50.0 µM 42% | [8]; at 1.2 µM -4% | [8]; at 3.7 µM -4% | [8]; at 11.0 µM -8% | [8]; at 33.0 µM -10% | [8]; at 100.0 µM 3% | [9]; [16] -13% | [9]; [17] 19% | [9]; at 50.0 µM 18.1% | [10]; at 1.2 µM 0% | [10]; at 3.7 µM 0% | [10]; [16] -6% | [10]; at 11.0 µM -1% | [10]; at 33.0 µM 1% | [10]; [17] 18% | [10]; at 50.0 µM 63% | [10]; at 100.0 µM 17% | [15]; at 1.2 µM -2% | [15]; at 3.7 µM -2% | [15]; at 11.0 µM -7% | [15]; at 33.0 µM 1% | [15]; at 100.0 µM 19% | [12]; at 1.2 µM -1% | [12]; at 3.7 µM -1% | [12]; at 11.0 µM 1% | [12]; at 33.0 µM 5% | [12]; at 100.0 µM 30% | [13]; [16] -3%

O=C(C#Cc1ccccc1)/C=C/c1ccccc1
active: [1]; at 33.0 µM 78% | [1]; at 100.0 µM 95% | [2]; at 100.0 µM 96% | [3]; at 100.0 µM 96% | [4]; at 33.0 µM 82% | [4]; [17] 72% | [4]; at 50.0 µM 99% | [4]; at 100.0 µM 94% | [5]; at 50.0 µM 77.3%
inactive: [1]; at 1.2 µM 4% | [1]; at 3.7 µM 3% | [1]; at 11.0 µM 29% | [2]; at 1.2 µM -6% | [2]; at 3.7 µM -9% | [2]; at 11.0 µM 10% | [2]; at 33.0 µM 51% | [3]; at 1.2 µM 0% | [3]; at 3.7 µM -5% | [3]; at 11.0 µM 3% | [3]; at 33.0 µM 28% | [4]; at 1.2 µM -6% | [4]; at 3.7 µM -8% | [4]; [16] -136% | [4]; at 11.0 µM 8% | [5]; at 1.2 µM 0% | [5]; at 3.7 µM 2% | [5]; [16] -43% | [5]; at 11.0 µM 4% | [5]; at 33.0 µM 16% | [5]; [17] 10%

Reference: PubChem BioAssay (NCI)
